Measured values as given in ChEMBL document CHEMBL3433997, “St. Jude Leishmania screening dataset” (2016).

What was measured:
Format in all cases: functional
[1] = target: Solute carrier family 2, facilitated glucose transporter member 1 (Homo sapiens) (UniProt P11166); assay: ST_JUDE_LEISH: Cytotoxicity at 2uM final concentration against transgenic Leishmania Mexicana promastigotes LmGLUT1 that are glucose transport deficient and complemented with the human glucose transporter GLUT1. Activity is measured by DNA content using SYBR green in vitro
Chain of Solute carrier family 2, facilitated glucose transporter member 1 (Homo sapiens) (P11166 whole entry): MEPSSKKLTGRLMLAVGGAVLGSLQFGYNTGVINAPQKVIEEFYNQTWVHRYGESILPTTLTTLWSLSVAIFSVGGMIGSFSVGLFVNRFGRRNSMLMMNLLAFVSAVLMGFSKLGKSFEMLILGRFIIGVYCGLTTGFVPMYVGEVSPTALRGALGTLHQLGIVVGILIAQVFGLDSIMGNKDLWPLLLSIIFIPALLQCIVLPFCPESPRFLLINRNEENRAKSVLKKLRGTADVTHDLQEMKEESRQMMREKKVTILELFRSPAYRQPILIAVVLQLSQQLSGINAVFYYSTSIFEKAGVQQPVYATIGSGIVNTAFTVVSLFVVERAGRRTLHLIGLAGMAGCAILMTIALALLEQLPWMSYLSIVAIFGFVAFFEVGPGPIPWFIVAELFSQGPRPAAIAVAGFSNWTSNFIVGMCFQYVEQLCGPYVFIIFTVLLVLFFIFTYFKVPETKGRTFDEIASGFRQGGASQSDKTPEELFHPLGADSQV

[2] = target: Hexose transporter 1 (Plasmodium falciparum) (UniProt O97467); assay: ST_JUDE_LEISH: Cytotoxicity at 2uM final concentration against transgenic Leishmania Mexicana promastigotes LmPfHT that are glucose transport deficient and complemented with the Plasmodium falciparum hexose transporter. Activity is measured by DNA content using SYBR green in vitro
[3] = target: Glucose transporter (Leishmania mexicana) (UniProt O61059); assay: ST_JUDE_LEISH: Cytotoxicity at 2uM final concentration against transgenic Leishmania Mexicana promastigotes LmGT2 that are glucose transport deficient and complemented with the L. Mexicana glucose transporter 2. Activity is measured by DNA content using SYBR green in vitro

Row | SMILES | inhibition [1] | inhibition [2] | inhibition [3]
1 | COc1ccccc1C1CCN(Cc2csc(NC(=O)c3ccc(-c4ccc(C(F)(F)F)cc4)cc3)n2)CC1 | 7.33% | 6.58% | 3.56%
2 | Cc1cccc2nc(-c3ccc(-c4cccc(CN5CCN(c6ccc(C#N)cn6)CC5)c4)s3)[nH]c12 | 0.91% | -1.69% | 1.21%
3 | O=c1cc(NCCCNCc2cccc3c2OC(F)(F)O3)[nH]c2ccccc12 | 2.3% | 1.38% | 1.85%
4 | CC(=O)Nc1cc(C(=O)Nc2cccc(-c3cccc(-c4nc5cccc(C)c5[nH]4)c3)c2)ccc1C | 2.89% | 2.86% | 1.31%
5 | Cc1ccc(C(=O)Nc2ccc(Cl)c(N3CCN(CCc4ccccc4)CC3)c2)cc1 | 4.14% | 8.02% | 6.51%
6 | COc1cc2c(OC)cccc2cc1CNCCCCCCNCc1cc2cccc(OC)c2cc1OC | 0.11% | 6.08% | -0.11%
7 | COc1ccc(CCON2C(=N)N=C(N)NC2(C)C)cc1OC | 2.04% | 2.62% | 3.2%
8 | Cc1nc2nc(N)nc(N)c2c(C)c1Cc1ccccc1Cl | 9.22% | 12.6% | 7.89%
9 | COc1ccccc1C1CCN(C2CCC(NC(=O)/C=C/c3cc(C(F)(F)F)ccc3F)CC2)CC1 (centres undefined) | 2.98% | 2.36% | 3.14%
10 | CCCCCCOc1ccccc1C(=O)NCCOc1ccc(Cl)cc1 | 3.58% | -1.45% | -1.97%
11 | O=C(NCCCCN1CCCC2c3cccc(O)c3CCC21)c1ccc(-c2ccccc2)cc1 (centres undefined) | 0.9% | -0.26% | -0.23%
12 | Cc1cc(-c2ccc(CNC3Cc4ccccc4C3)cc2)ccc1S(=O)(=O)NCCN1CCCC1 | 30.9% | 30.9% | 3.47%
13 | O=C(NCC1CCN(Cc2ccc3c(c2)OCCO3)C1)c1cc(-c2ccccc2F)cs1 (centres undefined) | 4.88% | 4.71% | 7.55%
14 | CCCOc1cc(OCCC)cc(-c2ccc(C(=O)Nc3ccc4ccc(C)nc4c3)c(=O)[nH]2)c1 | 1.35% | 0.78% | 3.33%
15 | Cn1cncc1C(=O)Nc1ccc(-c2cccc(-c3nc4cc(C(F)(F)F)ccc4[nH]3)c2)cc1 | 1.53% | 1.11% | 2.32%
16 | CC(=NNc1nc2ccccc2s1)c1ccccn1 | 7.41% | 17.9% | 3.21%
17 | Cc1cc(NC(=O)Nc2ccc3nccc(N4CCN(C)CC4)c3c2)ccc1Br | -0.1% | 1.48% | 1.15%
18 | C=Cc1sc(CNCCCNc2cc(=O)c3ccccc3[nH]2)c(C)c1Br | 0.34% | 0.27% | -0.58%
19 | O=C(/C=C/c1ccc(I)cc1)NCCCCCN1CCC(c2c[nH]c3ccc(O)cc23)CC1 | 1.49% | 1.64% | 1.49%
20 | CCCC(CNCc1cccc(I)c1)CNc1cc(=O)c2ccccc2[nH]1 (centres undefined) | 1.04% | 2.83% | 2.67%
21 | O=C(/C=C/c1ccc(Cl)c(Cl)c1)NCCCCCN1CC[C@H](NC(=O)c2sc3ccccc3c2Cl)C1 | 5.64% | 3.45% | -1.69%
22 | C=CCNC(=O)CCCNC(=N)N | 1.5% | 1.22% | -0.35%
23 | Cc1ccc(CNC(=O)[C@H](CCCN)Nc2cc(C)nc(NCC3CCCCC3)n2)cc1 | 1.46% | 1.17% | 0.32%
24 | COc1ccc(NC(=O)C2c3ccccc3C(=O)N(C3CCCC3)C2c2cccs2)cc1 (centres undefined) | 5.7% | 4.78% | 5%
25 | COc1ccc2nccc([C@@H](O)CN3CCC(NCc4ccc(OC)c(NC(C)=O)c4)CC3)c2c1 | 0.33% | -2.04% | -1.41%

Row | SMILES | inhibition [1] | inhibition [2] | inhibition [3]
26 | O=C(Nc1ccc(C(F)(F)F)cc1)N[C@H]1CCN(CCCCCNC(=O)C2CC2c2ccc(Cl)c(Cl)c2)C1 (some centres undefined) | 3.36% | 2.73% | 2.17%
27 | COc1ccc2c(NN=Cc3cccnc3)ccnc2c1 | 0.4% | 2.02% | -0.33%
28 | CC1(C)NC(N)=NC(=N)N1OCCCc1ccc(Cl)cc1Cl | 2.76% | 1.95% | 2.33%
29 | O=C(/C=C/c1cccc(Cl)c1)Nc1ccc2nc(CN3CCCC3)ccc2c1 | 3.42% | 5.45% | 3.23%
30 | Cc1cccc2nc(-c3cccc(-c4cccc(NC(=O)c5cn(C)c(=O)n5C)c4)c3)[nH]c12 | 1.98% | 1.44% | -0.64%
31 | O=C(NCc1ccc(Cl)c(Cl)c1)c1cccc(C2CCCN(Cc3ccc4[nH]cnc4c3)C2)c1 (centres undefined) | 0.36% | 2.01% | -0.63%
32 | CN(C)CCOc1ccc(-c2cc(-c3ccncc3)c(-c3ccc(Cl)c(O)c3)[nH]2)cc1 | 1.45% | 1.71% | 1.4%
33 | CC1(CCc2ccccc2)N=C(N)N=C(N)C1c1ccc(Cl)c(Cl)c1 (centres undefined) | 9.55% | 9.47% | 8.62%
34 | O=C(Nc1ccc(N2CCN(Cc3cccc(F)c3)CC2)cc1)c1cccs1 | 3.08% | 2.27% | 4.59%
35 | O=C(NC1CCN(Cc2ccc3c(c2)OCCO3)CC1)c1ccc(-c2cccc(C(F)(F)F)c2)s1 | 3.14% | 1.52% | 2.57%
36 | COc1cc(F)c2ncc(Cl)c([C@H](O)CN3CCC(NCc4cc5c(cn4)OCCO5)CC3)c2c1 | 7.62% | 7.47% | 2.15%
37 | COc1ccc(Br)cc1/C=C/C(=O)Nc1ccc(C2CCCN(C)C2)cc1 (centres undefined) | 3.89% | 2.73% | 5.71%
38 | CC(=O)c1ccc(NC(=O)NNC(=O)c2ccc(CCN3CCC(c4nc(COCC(F)(F)F)c(-c5ccc(F)cc5)o4)CC3)cc2)cc1 | 0.31% | 0.69% | -1.37%
39 | N=C(N)NC(=O)Nc1cc(Cl)c(Cl)c(C(F)(F)F)c1 | 2.87% | 3.46% | 1.58%
40 | Cc1cccc2nc(-c3cccc(-c4ccc(NC(=O)C5CCCO5)cc4)c3)[nH]c12 (centres undefined) | 6.93% | 3.31% | 2.04%
41 | O=C(NCc1ccc2c(c1)OCO2)c1nn(CCN2CCC(N3CCCC3)CC2)cc1-c1ccc(Cl)c(Cl)c1 | 2.53% | 0.54% | 0.75%
42 | Cn1cccc1C(=O)Nc1cccc(-c2nn3ccccc3c2-c2ccnc(Nc3ccc4c(c3)OCCO4)n2)c1 | 4.74% | 9.05% | -1.17%
43 | Cc1nc(-c2cccc3c(NC(=O)N4CCc5cc6nccc(N7CCN(C)CC7)c6cc54)cccc23)no1 | 1.15% | -2.64% | -0.68%
44 | COc1ccc2nccc(N3CCC(NCCNCc4cc5c(cn4)OCCO5)C3)c2n1 (centres undefined) | 2.14% | 2.64% | 3.54%
45 | CCN(CC)CCNC(=O)c1ccc(NC(=O)c2cn(-c3ccccc3)nc2-c2cccs2)cc1 | 5.46% | 4.01% | 6.19%
46 | CN(C)C(=S)N/N=C1/C(=O)Nc2ccc(OC(F)(F)F)cc21 | 1.94% | 1.64% | 0.75%
47 | Cc1cccc2nc(-c3cccc(-c4ccc(NC(=O)c5c[nH]cn5)cc4)c3)[nH]c12 | -0.79% | -0.73% | -1.26%
48 | CC(CN1CCN(C)CC1)C(=O)Nc1ccc(-c2cccc(-c3nc4cc(F)ccc4[nH]3)c2)cc1 (centres undefined) | 2.46% | 2.1% | 5.11%
49 | Cc1nc(-c2cccc(C(=O)NC3CCC(CCN4CCc5ccc(-c6cccnc6)cc5CC4)CC3)c2)no1 (centres undefined) | 11.5% | 2.55% | 4.24%
50 | Cc1cc(=O)c(-c2ccc(Oc3ccc(Cl)cc3Cl)cc2)c(C)[nH]1 | 2.15% | 3.32% | 1.9%

Row | SMILES | inhibition [1] | inhibition [2] | inhibition [3]
51 | COc1cccc(OC)c1C(=O)Nc1cccc(-c2nn3ccccc3c2-c2ccnc(Nc3cccc(F)c3)n2)c1 | 6.78% | 9.03% | 4.91%
52 | COc1ccc2c(c1)S(=O)(=O)N=C(N1CCCC1c1ccc(Cl)c(Cl)c1)N2C (centres undefined) | -1.4% | -0.89% | -1.05%
53 | Cc1ccccc1CNc1noc(-c2c(-c3ccccc3)noc2C)n1 | -2.97% | 2.16% | 6.28%
54 | N#Cc1ccc2c(c1)CCN(CCC1CCC(NC(=O)c3cccc(-c4ccc(F)cc4)c3)CC1)CC2 (centres undefined) | 5.14% | 2.32% | 5.8%
55 | CCCCNC(=O)[C@H](CC1CCCCC1)NC(=O)c1ccc(O)c(-c2cccc(C(F)(F)F)c2)c1 | 2.16% | 3.75% | 3.61%
56 | CCN(CC)CCCC(C)Nc1c2ccccc2nc2c1ccc1ccccc12 (centres undefined) | 7.99% | 3.26% | 7.76%
57 | Cc1cccc2nc(-c3ccc(-c4cccc(CNCCCN5CCCC5=O)c4)s3)[nH]c12 | 3.74% | 2.33% | 2.91%
58 | CC(C)CCNc1nc2ccccc2nc1Nc1cccc(C(F)(F)F)c1 | 2.21% | 3.55% | 2.32%
59 | Cc1nc(C)c(-c2ccc(C(F)(F)F)cc2)c(O)c1Br | 2.72% | 1.79% | 0.77%
60 | O=C(NCc1cccc2ccccc12)C1CCCN(C(=O)c2ccc(O)c(-c3ccc(Cl)c(Cl)c3)c2)C1 (centres undefined) | 1.68% | 1.11% | 1.88%
61 | O=C(COc1ccccc1)NC1CCN(c2ccnc3cc(Cl)ccc23)C1 (centres undefined) | 0.14% | 1% | 1.75%
62 | Nc1nc(N)c2c(ccc3c2ccn3C2CCCCC2)n1 | 24.3% | 36.6% | 25.7%
63 | O=C(Nc1ccc(Cl)cc1)N1CCN(C2CCCCC2)CC1 | 4.49% | 2.78% | 3.2%
64 | O=S(=O)(NCCN1CCCC1)c1ccc(-c2cccc(CNC3Cc4ccccc4C3)c2)cc1F | 7.61% | 2.53% | 3.93%
65 | O=[N+]([O-])c1ccccc1/C=N/Nc1ccnc2cc(Cl)ccc12 | 4.36% | 4.22% | 3.41%
66 | CCN(CC)CCNC(=O)c1ccc(NC(=O)c2oc3c(Cl)cccc3c2C)cc1 | 12.1% | 8.3% | 7.44%
67 | CN(C)Cc1cccc(-c2ccc(NC(=O)c3ccc4c(=O)n(CCN5CCCCC5)cnc4c3)cc2)c1 | 3.67% | 3.74% | 0.81%
68 | CCCc1ccccc1Nc1nc(C)cc(N(CC)CCCN2CCCCC2)n1 | 5.33% | 5.19% | 5.53%
69 | CO[C@H](C)[C@H](NC(=O)[C@H](CC(C)C)[C@H](CCC(F)(F)F)N(O)C=O)C(=O)Nc1nccs1 | 4.95% | 4.95% | 3.68%
70 | COc1ccc2ncc(Cl)c(CCN3C[C@H](CNCc4ccc5c(n4)NC(=O)CS5)[C@H](O)C3)c2n1 | 5.41% | 2.07% | 2.02%
71 | Brc1cc(CNCCCNc2nc3ccccc3[nH]2)sc1Br | 6.22% | 9.1% | 6.32%
72 | Cc1cc(N[C@@H](Cc2ccccc2)C(=O)NC2CCCC2)nc(NCCc2cccs2)n1 | 1.27% | 2.88% | 1.56%
73 | Nc1nc(N)c2cc(Cc3ccc([N+](=O)[O-])cc3)cnc2n1 | -2.65% | 0.37% | -0.27%
